PubChem BioAssay (NCI)
Where “and” joins values, the source holds several entries; their conditions need not be identical. Equal entries are not always repeated. Compounds without any hit were thinned out: in the full panel of roughly 79,000, 15% have a hit. Rule as the data show it: active = growth inhibition above about 70%; inactive = the rest.

Experiments:
[1] = NCI Yeast Anticancer Drug Screen. Data for the rad50 strain (AID 155);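 also: 0% = growth of vehicle-only cultures of the same strain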; conditions: S. cerevisiae rad50 strain growth inhibition; at 50.0 µM; stronger effect = higher value
Summary of the method: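 Compounds were tested on a yeast strain with an engineered DNA damage repair alteration; the reported value is growth inhibition normalised to vehicle treatment.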

[2] = NCI Yeast Anticancer Drug Screen. Data for the mec2-1 strain (AID 157); conditions: S. cerevisiae mec2-1 strain, at 50.0 µM, stronger effect = higher value
Summary of the method: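 Test agents were screened against the mec2-1 yeast strain, with defined DNA repair or cell cycle alteration. Growth was scored as inhibition against vehicle-only controls.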

[3] = NCI Yeast Anticancer Drug Screen. Data for the sgs1 mgt1 strain (AID 161);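 also: 0% = growth of cultures given vehicle only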; conditions: S. cerevisiae sgs1 mgt1 strain, at 50.0 µM, stronger effect = higher value
Summary of the method: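 Mutant yeast exposed to compound; growth scored against vehicle-only wells.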

[4] = NCI Yeast Anticancer Drug Screen. Data for the cln2 rad14 strain (AID 165);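 also: 0% = growth equal to vehicle treated cultures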; conditions: S. cerevisiae cln2 rad14 strain, at 50.0 µM, stronger effect = higher value
Summary of the method: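 Growth of compound-exposed yeast (cln2 rad14 genotype) measured and expressed as inhibition relative to vehicle.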

[5] = NCI Yeast Anticancer Drug Screen. Data for the bub3 strain (AID 167); conditions: S. cerevisiae bub3 mutant strain, at 50.0 µM, stronger effect = higher value
Summary of the method: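 Growth of a checkpoint-deficient yeast mutant is measured after compound exposure. Values represent inhibition relative to vehicle.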

[6] = NCI Yeast Anticancer Drug Screen. Data for the mlh1 rad18 strain (AID 175); conditions: S. cerevisiae mlh1 rad18 strain growth inhibition; at 50.0 µM; stronger effect = higher value
Summary of the method: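 In this whole-cell yeast screen, a strain with altered DNA damage repair is challenged with compound, and its growth is measured against matched vehicle-treated controls.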

Measured: growth inhibition

CC1CC(C)(C)C2=NCCN21 (stereo not given)
inactive: [1] 2.25% and -8.15% | [2] -23.6% and -28.6% | [3] -4.8% and 8.8% | [4] -3.2% and 18.6% | [5] -7.3% and 14.2% | [6] -0.7% and -3.25%

O=[N+]([O-])c1ccc2[nH]c(=S)[nH]c(=S)c2c1
inactive: [1] -27.1% and 17.1% | [2] -49.4% and 35.7% | [3] 5.25% and 51% | [4] 7.7% and 36.5% | [5] -5.7% and -1.3% | [6] 12.2% and 16.4%

c1ccc(CSSCc2ccccc2)cc1
inactive: [1] 9.45% and -1.4% | [2] -0.35% and -3.15% | [3] 3% and 1.85% | [4] -5.5% and -8.2% | [5] 4.9% and -9.9% | [6] 15.3% and -14.1%

COc1ccc(NS(=O)(=O)c2ccccc2)cc1
inactive: [1] -3.55% and -19.6% | [2] -2.7% and -17.2% | [3] -3.2% and -6.95% | [4] -20.7% and -48.8% | [5] 1.55% and 8.9% | [6] -6.3% and -9.8%

O=C(NC(=O)C(C(=O)c1ccccc1)c1ccccc1)c1ccccc1 (stereo not given)
inactive: [1] -3.95% and 2.65% | [2] 2.1% and -1.35% | [3] -6.9% and -12.2% | [4] 0.15% and 9.9% | [5] 5.6% and -4.05% | [6] -5.05% and -6.25%

COc1c2c(cc(O)c1C(C)=O)OC(C)(C)C=C2
inactive: [1] -4.8% and 16.6% | [2] -37.5% and -36.5% | [3] -11.6% and 16% | [4] -14.9% and 11.6% | [5] -12.1% and 18.1% | [6] -15% and 5.85%

Cc1nc2ccc(Br)cc2c(=O)n1-c1ccc(NC2OC(CO)C(O)C(O)C2O)cc1 (stereo not given)
inactive: [1] 49.9% and -0.75% | [2] 36.6% and -23.4% | [3] -33.1% and 0.7% | [4] -3.65% and -35.2% | [5] -49.1% and -7.65% | [6] -60.5% and -10.8%

COc1ccc2c(c1OC)C(=O)N1C2=Cc2c(cc3c(c2OC)OCO3)CC1N(C)C (stereo not given)
inactive: [1] 16.7% and 30.1% | [2] -26.1% and 33.8% | [3] 39.9% and 57.1% | [4] 12.3% and 13% | [5] -11.8% and 17.6% | [6] 12.7% and 41.2%

COc1ccc(C2c3cc(OC)c(OC)cc3CC(C(=O)O)C2C(=O)N(C)C)cc1OC (stereo not given)
inactive: [1] -2.05% and -30.2% | [2] 8% and -4.6% | [3] 35.3% and -0.15% | [4] 26.6% and 10.1% | [5] 4.7% and -4% | [6] 13.1% and 1.9%

O=C1C(c2ccccc2)=C(c2ccccc2)C(c2ccccc2)=C1c1ccccc1
inactive: [1] 36.6% and 12.2% | [2] -3.9% and 8.35% | [3] 15.8% and 25.2% | [4] -14% and -2.4% | [5] 0.25% and 12.2% | [6] 18.7% and 8.9%

OC1CCCC(O)C1O (stereo not given)
inactive: [1] 1.25% and 6.1% | [2] -2.7% and -12.9% | [3] 14.1% and 9.8% | [4] -7.2% and -2% | [5] 3.9% and 20.6% | [6] -2.65% and -4.4%

OC1CC2CCC(C1)S2 (stereo not given)
inactive: [1] -1.3% and 4.3% | [2] -25.3% and -2.75% | [3] -3.7% and 13.3% | [4] 9.85% and 13.3% | [5] 2.5% and 4.4% | [6] -11.6% and -1.55%

O=C(O)CCSCc1ccccc1
inactive: [1] -25.6% and 8.85% | [2] 0.7% and -6.9% | [3] -23.1% and 1.55% | [4] -31% and -3.5% | [5] -31.4% and -0.2% | [6] -30.3% and -16.1%

Nc1nc2nccnc2c(=O)[nH]1
inactive: [1] -10.2% and 6.15% | [2] 47% and -1.65% | [3] 1.55% and -5.7% | [4] -18.6% and -0.35% | [5] -24.9% and 1.45% | [6] -15.2% and -0.8%

CC(C)N=C(N)C(N)=NC(C)C
inactive: [1] 20.1% and -65.4% | [2] -18% and 6.55% | [3] -2.5% and -13.2% | [4] -67.2% and -46.5% | [5] 1.8% and -11.1% | [6] -14.6% and -16.9%

CN(C)C=C(S(C)(=O)=O)S(C)(=O)=O
inactive: [1] 10.2% and -24.7% | [2] -2.05% and -9.9% | [3] 20.1% and -9.85% | [4] -17.5% and 4.25% | [5] 5.8% and 14.9% | [6] 9.1% and -14.8%

Oc1ccccc1CNCc1ccccc1O
inactive: [1] -6.65% and -16.2% | [2] -13.5% and -2.7% | [3] -5.5% and -33% | [4] 23.8% and -28.1% | [5] 0.5% and -28.2% | [6] -1.05% and 3.55%

O=C1CCCCC1C(O)c1ccc([N+](=O)[O-])cc1 (stereo not given)
inactive: [1] 0.05% and -2.7% | [2] 16.1% and -5.9% | [3] 10.7% and -2.35% | [4] -2.35% and -15.2% | [5] 5.3% and -5.1% | [6] 16.1% and -6.85%

COC1OCCC(n2c(C)cc3c(N)ncnc32)C1O (stereo not given)
inactive: [1] -7.3% and 1.55% | [2] -19.2% and -8.6% | [3] -28.6% and -11.8% | [4] -4.15% and -1.7% | [5] -22.1% and -20.6% | [6] -29.2% and 2.05%

Cc1cc(C)c(C(=O)C(C)C(c2ccccc2)c2ccc(Cl)cc2)c(C)c1 (stereo not given)
inactive: [1] -16.4% and -14.6% | [2] -19.2% and -5.7% | [3] -12.8% and -16.1% | [4] 17.8% and -2.55% | [5] -8.7% and -10.6% | [6] -15.2% and -2.45%

O=C(CCCOc1ccc(Cl)cc1Cl)NC(Cc1c[nH]c2ccccc12)C(=O)O (stereo not given)
inactive: [1] -1.3% and 1.5% | [2] 0.15% and -1.95% | [3] 4.3% and -3.6% | [4] 19.1% and 18.7% | [5] -17.6% and -17.1% | [6] 7.2% and 10.7%

O=C1C(Br)CCCCCCCCCC1Br (stereo not given)
inactive: [1] -26.2% and 45% | [2] -6.4% and 11.2% | [3] 4.05% and 50% | [4] -3.1% and 22.9% | [5] -12.3% and 24.4% | [6] 0.9% and 36.4%

Nc1ccc(CCc2ccc(N)cc2)cc1
inactive: [1] 2.95% and -24.4% | [2] -6.85% and -19.4% | [3] -34.4% and -18.4% | [4] -48.5% and -20.8% | [5] 7.35% and -18.9% | [6] 12.2% and -8.65%

O=C1C2C3C=CC(C3)C2C(=O)N1O (stereo not given)
inactive: [1] 18.1% and 24.3% | [2] -7.6% and -8.3% | [3] 7.1% and 11.2% | [4] 10% and 10.6% | [5] 25.1% and 3.05% | [6] 11.4% and 18.5%

CC(Cc1ccccc1)NC(=O)c1ccccc1 (stereo not given)
inactive: [1] 18.2% and 5.45% | [2] 3.3% and -1.1% | [3] -19.9% and -2.25% | [4] -93.5% and -7.65% | [5] -14.9% and 2.45% | [6] 7.4% and -5.3%

CC(=O)Nc1cccc(N)c1
inactive: [1] 8.05% and 12.3% | [2] -12% and 6.65% | [3] 0.35% and -3.95% | [4] 5.4% and -40.4% | [5] 5.1% and 0.7% | [6] 9.6% and -1.3%

C/C=C(\C)C(=O)O
inactive: [1] 17.6% and -9.95% | [2] 9.3% and -5.05% | [3] -4.9% and -41.8% | [4] 13.2% and 2.25% | [5] 11.4% and -42.2% | [6] 25% and 9.75%

COc1cc2c(cc1OC)C1Cc3cc(OC)c(OC)cc3C(C2)N1C
inactive: [1] 23.4% and -37.9% | [2] 4.4% and -16.9% | [3] -6.2% and -5% | [4] 6.8% and 2.6% | [5] -5.25% and -3.2% | [6] -45% and -24.2%

CCCC(=O)Oc1ccc(C(C)C)cc1
inactive: [1] 6% and 13.8% | [2] -22.3% and -1.45% | [3] -8.2% and 2.05% | [4] 10.4% and -31.6% | [5] -9.75% and 13.3% | [6] 5.8% and 10.1%

OC(CBr)C(O)C(O)C(O)CBr (stereo not given)
inactive: [1] 13.9% and 16.8% | [2] 7.6% and -4.25% | [3] 4.15% and -11.3% | [4] 8.75% and -9.4% | [5] -10.8% and 0.2% | [6] -13% and -11.9%
